Shown are actives, neighbours in structure and some others; about 1.2% of the full set was active somewhere.
GSH fluor: GSH bead compound fluorescence profile; GSH beads flow cytometry, compound fluorescence 488/530 nm; active compounds read high; fluorescence (KMESF) at 10 µM; hit rate 0.25% among 190,000; in the data active = fluorescence above about 89;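 also: glutathione beads carrying GST-tagged Bcl family fusion proteins plus one bare bead set; values are compound well signal with DMSO vehicle wells as background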
RGS7-Gao: human RGS7-Galphao interaction regulation. P09471. Multiplexed bead flow cytometry, RGS7-Galphao binding; actives lie on both sides. binding response (% of control), % at 10 µM. hit rate 0.35% among 220,000; in the data active = binding response below about 49% or above about 150%; inconclusive = no clear call, values can overlap the other calls; inactive = in between;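 also: fluorescent Galphao held in activated GDP-AlF4 state binding bead-coupled RGS7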
Target sequence (P09471 whole entry, looked up): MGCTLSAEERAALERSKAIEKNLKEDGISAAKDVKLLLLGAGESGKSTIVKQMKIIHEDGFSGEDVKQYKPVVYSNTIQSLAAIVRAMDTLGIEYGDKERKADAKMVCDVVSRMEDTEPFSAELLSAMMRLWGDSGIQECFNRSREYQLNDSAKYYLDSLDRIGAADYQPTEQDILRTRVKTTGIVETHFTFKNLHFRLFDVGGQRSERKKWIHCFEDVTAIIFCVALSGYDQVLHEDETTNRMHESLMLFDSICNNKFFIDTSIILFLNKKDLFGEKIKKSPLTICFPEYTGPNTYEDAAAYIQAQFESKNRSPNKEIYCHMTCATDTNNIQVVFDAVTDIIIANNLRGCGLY
Avidin fluor: compound fluoresces at 488/530 nm on avidin beads; compound fluorescence 488/530 nm, flow cytometry; active compounds read high; fluorescence (KMESF) at 10 µM; hit rate 0.38% among 220,000; in the data active = fluorescence above about 47
RGS4-Gao reg: human RGS4-Galphao interaction regulation; P09471; Multiplexed bead flow cytometry, RGS4-Galphao binding; actives lie on both sides; binding response (% of control), % at 10 µM; hit rate 0.33% among 220,000; AID 1415; in the data active = binding response below about 49% or above about 150%; inactive = in between;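 also: fluorescent Galphao activated with aluminum fluoride binding bead-coupled RGS4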
RGS8-Gao: modulates binding of RGS8 to human Galphao; multiplexed bead flow cytometry; actives lie on both sides; AID 1423; P09471; response (percent of control binding), % at 10 µM; hit rate 0.34% among 220,000; in the data active = response below about 60% or above about 140%; inactive = in between;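 also: Galphao activated as the GDP aluminium fluoride complex binding bead-coupled RGS8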
RGS16-Gao: modulates binding between human RGS16 and Galphao | bead-based flow cytometry RGS16-Galphao binding, fluorescence; actives lie on both sides | binding response (% of control), % at 10 µM | hit rate 0.38% among 220,000 | AID 1441;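 also: Galphao activated by GDP with aluminum fluoride before binding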
RGS4-Gao HTS: regulators of human RGS4-Galphao interaction. RGS4–Galpha-o binding response, % at 10 µM. shares compounds with RGS16-Gao. multiplexed bead flow cytometry, RGS–Galpha-o binding. AID 1504. hit rate 99% among 1,600;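 also: fluorescently labeled Galpha-o bound to GDP with aluminium fluoride binding biotinylated RGS beads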
Avidin counter: interferes with biotinylated probe binding to avidin beads | 1,700 tested, under 10 active | streptavidin beads, fluorescein-biotin binding, flow cytometry | inhibition, % at 10 µM | shares compounds with RGS16-Gao;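 active = inhibition above 50%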;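 also: median green fluorescence of gated singlet beads compared with DMSO control wells; 0% = DMSO wells and 100% = complete loss of bead fluorescence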
RGS8-Gao single: RGS8-Galphao interaction regulation, single point confirmation; shares compounds with RGS16-Gao; bead-based flow cytometry RGS8-Galphao binding, fluorescence; actives lie on both sides; binding response (% of control), % at 10 µM; hit rate 3% among 1,700; AID 1836; in the data active = binding response below about 72% or above about 130%; inactive = in between;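 also: Galphao activated as GDP AlF4 complex before binding bead RGS8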
RGS7-Gao single: confirmation of regulators of human RGS7-Galphao interaction | bead-based flow cytometry RGS7-Galphao binding; actives lie on both sides | hit rate 7.8% among 1,700 | AID 1837 | response (percent of control binding), % at 10 µM | shares compounds with RGS16-Gao; in the data active = response below about 75% or above about 130%; inactive = in between;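 also: fluorescent Galphao activated with GDP and aluminum fluoride binding bead-coupled RGS7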
RGS16-Gao single: RGS16-Galphao interaction regulation, single point confirmation. shares compounds with RGS16-Gao. bead-based flow cytometry, RGS16-Galphao binding; actives lie on both sides. response (% of control binding), % at 10 µM. hit rate 4% among 1,700. AID 1838; in the data active = response below about 74% or above about 130%; inactive = in between;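 also: Galphao activated as the GDP aluminium fluoride complex binding bead-coupled RGS16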
RGS4-Gao confirm: confirmation of regulators of human RGS4-Galphao interaction; shares compounds with RGS16-Gao; RGS4-Galphao binding, multiplexed bead flow cytometry; actives lie on both sides; binding response (% of control), % at 10 µM; hit rate 4% among 1,700; in the data active = binding response below about 74% or above about 130%; inactive = in between
RGS19-Gao single: confirmation of regulators of human RGS19-Galphao interaction; response (percent of control binding), % at 10 µM; bead-based flow cytometry RGS19-Galphao binding; actives lie on both sides; AID 1841; hit rate 5% among 1,700; shares compounds with RGS16-Gao; in the data active = response below about 50% or above about 160%; inactive = in between;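 also: 100% = no compound control and 0% = blank background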
Target sequence (P09471 whole entry, looked up): as above
Target sequence (P49795 whole entry, looked up): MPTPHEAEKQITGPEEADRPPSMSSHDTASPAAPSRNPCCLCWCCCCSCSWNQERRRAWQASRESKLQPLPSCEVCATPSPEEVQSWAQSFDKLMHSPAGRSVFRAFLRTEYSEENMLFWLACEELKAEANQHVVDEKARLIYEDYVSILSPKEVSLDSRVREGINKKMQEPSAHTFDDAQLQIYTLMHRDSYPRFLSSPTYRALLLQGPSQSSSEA
* = called active by the depositor; u = inconclusive; x = no result shown; [ ] = remark or other dose. Unless noted, no rule for the calls is given here.

SMILES | GSH fluor | RGS7-Gao | Avidin fluor | RGS4-Gao reg | RGS8-Gao | RGS16-Gao | RGS4-Gao HTS | Avidin counter | RGS8-Gao single | RGS7-Gao single | RGS16-Gao single | RGS4-Gao confirm | RGS19-Gao single
CNC(=O)/C(C#N)=C/c1cc(C)n(-c2ccc(N3CCOCC3)cc2)c1C | x | u | 114* | 254*[activator] | 104 | 216*[activator] | x | -1 | 102 | 92 | 96 | 95 | 107
CCn1c(/C=C/N(C(C)=O)c2ccccc2)[n+](CC)c2ccc(Cl)cc21 | 10 | 99 | 7 | 106 | 101 | 105 | x | x | x | x | x | x | x
Cc1ccc(S(=O)(=O)NC2(C(F)(F)F)C(=O)Nc3c2c(=O)[nH]c(=O)n3-c2ccccc2)cc1 (stereo not drawn) | 5 | 162*[activator] | 88* | 113 | 118 | 152 | 113* | -2 | 101 | 102 | 101 | 102 | 86
Cc1cc(-c2n[nH]c(=S)n2Cc2ccco2)n(C)n1 | 14 | 93 | 7 | 90 | 76 | 10* | 90* | 1 | 102 | 105 | 98 | 102 | 89
O=C(CSc1nnc(-c2ccncc2)n1CCc1ccccc1)N1CCCC1 | x | u | 9 | 99 | 97 | 93 | x | x | x | x | x | x | x
Nc1ccc2oc(-c3ccccc3Cl)cc(=O)c2c1O | 18 | 167*[activator] | 89* | 184*[activator] | 107 | 110 | x | 0 | 102 | 111 | 104 | 107 | 95
CNc1nc(-c2ccc3c(c2)CCN3C(=O)c2ccccc2C)cs1 | 18 | 56 | 3 | 84 | 59* | 109 | 84* | 0 | 102 | 102 | 102 | 101 | 98
CCC(=O)NC(c1ccc(C)cc1)c1cc([N+](=O)[O-])c2cccnc2c1O (stereo not drawn) | 9 | 72 | 1 | 68 | 58* | 13 | 68* | 0 | 89 | 89 | 85 | 95 | 42*
COc1ccc(-c2nn(-c3ccccc3)cc2/C=C/C(=O)NCCCn2ccnc2)cc1OC | 17 | 96 | 12 | 96 | 96 | 94 | x | x | x | x | x | x | x
O=C(CC1SC(=Nc2ccc(OC(F)F)cc2)N(CCC2=CCCCC2)C1=O)Nc1ccccc1F (stereo not drawn) | 3 | 89 | 7 | 89 | 77 | 25* | 89* | 0 | 105 | 99 | 108 | 103 | 104
CCOc1ccccc1-c1c2cc(O)c(=O)cc-2oc2cc(O)c(O)cc12 | 10 | 42* | 4 | 85 | 69 | 47 | 85* | -2 | 64* | 50* | 63* | 82 | 40*
CN1CCN(NC(=O)CN2C(=O)/C(=C/c3ccccc3F)SC2=S)CC1 | 19 | 100 | 14 | 100 | 99 | 96 | x | x | x | x | x | x | x
CC1=C(C(N)=O)C(c2cccs2)n2nc(-c3cccc(Cl)c3)nc2N1 (stereo not drawn) | 25 | 101 | 27 | 99 | 101 | 106 | x | x | x | x | x | x | x
COc1ccc(/C=C(/CC(=O)NCc2ccc(Cl)cc2)c2nc3ccccc3s2)cc1 | 12 | 102 | 14 | 102 | 103 | 110 | x | x | x | x | x | x | x
COc1ccccc1NC(=O)CCN1CCN(Cc2ccccc2)CC1 | 14 | 100 | 7 | 102 | 103 | 102 | x | x | x | x | x | x | x
CCCS(=O)(=O)N1CCN(C(=O)c2cccnc2)CC1 | 14 | 48* | 6 | 57 | 68 | 73 | 57* | x | x | x | x | x | x
CCN(CC)S(=O)(=O)c1ccc(Cl)c(NC(=O)COC(=O)c2cccn2C)c1 | 18 | u | 12 | 100 | 100 | 102 | x | x | x | x | x | x | x
Cc1onc(-c2ccccc2)c1C(=O)NNC(=S)NC(=O)c1ccc2c(c1)OCO2 | x | u | 14 | 107 | 101 | 106 | x | x | x | x | x | x | x
Cc1cc(C(=O)CSc2nc3ccccc3c(=O)[nH]2)c(C)n1C | 24 | 8.0* | -1 | 18* | 10* | 11* | x | 0 | 104 | 102 | 104 | 102 | 98
Cc1nc(NC(=O)c2cccc(Cl)c2)sc1C(=O)N1CCCCC1 | 11 | 91 | 17 | 91 | 100 | 105 | x | x | x | x | x | x | x
Fc1cccc(Cl)c1/C=N/n1c(-c2cccnc2)n[nH]c1=S | 10 | 88 | 6 | 88 | 59* | 1 | 88* | -3 | 93 | 113 | 87 | 95 | 87
CC1(C)N([O-])c2cc([N+](=O)[O-])ccc2[N+]1=O | x | u | 0 | 84 | 29* | -9.3* | 84* | x | x | x | x | x | x
O=C(O)CCC(=O)Nc1sc2c(c1C(=O)Nc1ccccc1)CCCCC2 | 11 | 105 | 10 | 99 | 97 | 99 | x | x | x | x | x | x | x
CCOc1ccccc1N=C1SC(CC(=O)Nc2ccc(OC)cc2OC)C(=O)N1CCC1=CCCCC1 (stereo not drawn) | 9 | 100 | 2 | 99 | 95 | 67 | x | x | x | x | x | x | x
Cc1ccc(-n2nnnc2C(=Cc2ccc(N(C)C)cc2)c2nnnn2-c2ccc(C)cc2)cc1 | 17 | 18* | x | 23* | 14* | 11* | x | 1 | 113 | 100 | 118 | 102 | 91
SMILES | GSH fluor | RGS7-Gao | Avidin fluor | RGS4-Gao reg | RGS8-Gao | RGS16-Gao | RGS4-Gao HTS | Avidin counter | RGS8-Gao single | RGS7-Gao single | RGS16-Gao single | RGS4-Gao confirm | RGS19-Gao single
CC(C)N1CCC(N2CCN(Cc3ccc(C#CC(C)(C)O)s3)CC2CCO)CC1 (stereo not drawn) | 18 | 275*[activator] | 134* | 142 | 84 | 98 | 142* | 3 | 100 | 103 | 99 | 100 | 97
Cc1ccc(NC(=O)c2ccc(OCc3c(C)noc3C)cc2)cc1 | x | u | 1 | 23* | 53* | 27 | x | 0 | 101 | 106 | 106 | 106 | 104
CCCCCC(=O)NC(=S)Nc1cccc(C(C)=O)c1 | 17 | 101 | 16 | 99 | 102 | 103 | x | x | x | x | x | x | x
COCCCNC(=O)Cn1cc2c(n1)CCCCC2 | 16 | 101 | 5 | 98 | 99 | 104 | x | x | x | x | x | x | x
CCOC(=O)c1[nH]ncc1CN1CCCC(C(=O)c2ccc(C(C)(C)C)cc2)C1 (stereo not drawn) | 12 | 112 | 12 | 114 | 140*[activator] | 223 | 114* | -3 | 105 | 108 | 105 | 105 | 84
CCCCN(C(=O)CSc1nnc(-c2ccc(OC)cc2)n1C(C)C)c1c(N)n(Cc2ccccc2)c(=O)[nH]c1=O | 23 | 99 | 13 | 97 | 101 | 100 | x | x | x | x | x | x | x
CCCCNC1CCS(=O)(=O)C1 (stereo not drawn) | 46 | x | x | x | x | x | x | 0 | 98 | 96 | 101 | 98 | 101

High-throughput results from PubChem BioAssay.
